HT1080 IDH1KD tx: kills HT-1080 cells with IDH1 knockdown. Potency, µM (titrated, usually from 46.1 µM), for the others: at the highest dose activity, negative = toxicity, actives largely listed as cytotoxic. HT-1080 IDH1 knockdown viability, ATP luminescence, 48 h. AID 686971. actives 2% (n = 360,000);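 note: 0% = DMSO wells and -100% = cell-free medium wells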
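IDH1KD HT-1080 cells, 750/well, RPMI + 5% FBS; compound pinned after 2 h settling; 48 h, 37 °C; CellTiter-Glo luminescence; % activity normalised to DMSO and no-cell wells; curves fitted, classed by r2 and efficacy.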
KB-3-1 tox: KB-3-1 parental cell cytotoxicity; KB-3-1 viability, CellTiter-Glo ATP luminescence, 72 h; Potency, µM (highest dose often 46.1 µM), most hits filed as cytotoxic; actives 1.4% (n = 400,000); AID 1347075; note: % is set by controls: 0 for no effect and ±100 for the full control effect; nearly all actives have a fitted effect of over 60% in size
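Cytotoxicity in the drug-sensitive parental line KB-3-1 was scored as loss of CellTiter-Glo luminescence following 72 h incubation with compound. Values come from curve fitting of normalized concentration-response data.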
SW480 rerep: DNA re-replication induction in SW480 cells | SW480 DNA re-replication, Hoechst DNA content imaging, 48 h | Potency, µM (series often up to 46.1 µM), for inactives: top-dose re-replication activation, actives largely listed as activators | actives 1.8% (n = 340,000) | AID 624297; note: % of control where 0% means no effect; nearly all actives have a fitted effect of over 55% in size
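Readout is total intensity of Hoechst-stained nuclei, excited at 405 nm and collected at 500-530 nm. Compound treatment lasted 48 hr at 37 C in 5% CO2 before staining.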
HT1080NT lethal: kills 2HG-producing HT-1080-NT fibrosarcoma cells | HT-1080-NT fibrosarcoma viability, CellTiter-Glo ATP luminescence, 48 h | Potency, µM (highest dose often 46.1 µM), without a hit: at the top dose activity, negative = less viability, actives largely listed as cytotoxic | actives 1.6% (n = 360,000) | AID 686970;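 note: NT is the 2HG producing partner of a matched IDH1 knockdown line; 0% = DMSO-treated cells and -100% = media-only wells without cells; nearly all actives have a fitted effect of over 55% in size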
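750 cells/well, RPMI + 5% FBS; 2 h settle, compound pin-transfer, 48 h at 37 degrees C. CellTiter-Glo 10 min RT, luminescence. Normalized to DMSO and media-only wells.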
KB-V1 cytotox: kills drug-selected multidrug resistant KB-V1 cells; Potency, µM (highest dose often 46.1 µM), actives largely listed as cytotoxic; actives 3.4% (n = 400,000); AID 1347076; KB-V1 MDR cells viability, CellTiter-Glo, 72 h; note: % is set by controls: 0 for no effect and ±100 for the full control effect; nearly all actives have a fitted effect of over 60% in size
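qHTS viability screen in drug-selected KB-V1 MDR cells: 72 h compound treatment at 37 degrees C, ATP luminescence end point.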
MCF10A rerep: DNA re-replication induction in MCF 10a cells. MCF 10A DNA re-replication, Hoechst nuclear intensity, 48 h. Potency, µM (highest dose often 46.1 µM), for inactives: top-dose activity, positive = re-replication, usual class: activators. actives 2.9% (n = 350,000). AID 624296; note: % of control where 0% means no effect; nearly all actives have a fitted effect of over 50% in size
* = called active by the depositor; i = inactive; u = inconclusive; x = no result given; ! = not active in a repeat. In the library only some 8% were active in any assay of this set; here they are far more common. Calls come from the whole dose curve; as a rule, active = well fitted curve in the direction sought with a large enough effect; inconclusive = small, poorly fitted or top-dose-only effect, or another doubt; inactive = no such curve, though single readings can be large; an effect the other way counts as inactive or inconclusive. Potency is the fitted concentration of half-maximal effect.

SMILES | HT1080 IDH1KD tx | KB-3-1 tox | SW480 rerep | HT1080NT lethal | KB-V1 cytotox | MCF10A rerep
CCC1(C)OC(c2ccccc2)=C/C(=C/C=C2C(=O)NC(=O)NC2=O)O1 (stereo unspecified) | -18% | i | u | -3% | i | 21µM*
CCOc1ccc(CN(CCc2ccc3c(c2)OCO3)Cc2cc(OC)ccc2O)cc1 | x | i | x | x | i | x
COCCCNC(=O)c1c(NC(=O)c2ccccc2)n(Cc2ccccc2)c2nc3ccccc3nc12 | -8% | i | 1.3µM* | -3% | i | u
O=C(CI)c1ccc(Cl)cc1 | x | i | x | x | i | x
Cc1cccc(C(=O)NC2CC3CCCC(C2)N3Cc2ccccc2)c1 (stereo unspecified) | 17% | i | u | 0% | i | -14%
Cc1ccc(Cn2cccc(C(=O)Nc3ccc(C)c(Cl)c3)c2=O)cc1 | x | u | x | x | i | x
COc1ccc(S(=O)(=O)NC(CC(=O)N2CCc3ccccc32)c2ccco2)cc1 (stereo unspecified) | -8% | i | u | -4% | u | 9%
CCC(=O)N1CC(=O)Nc2ccc(C)cc2C1c1ccc(F)cc1 (stereo unspecified) | x | i | x | x | i | x
COc1nc(C)nc(Cl)c1NC1=NCCN1 | 0% | i | -32% | u | i | 5%
COc1ccc(N2CCN(Cc3nc4ccccc4[nH]3)CC2)cc1 | -3% | i | -2% | -2% | i | -7%
O=C(c1ccc(CS(=O)(=O)c2ccccc2)o1)N1CCC2(CC1)OCCO2 | 1% | i | -3% | 12% | 13µM* | 4%
CN(C)CCn1cnc2ccccc21 | 9% | i | 2% | 3% | i | 10%
Cc1ccc(C)c(NP(=O)(Oc2ccccc2)Oc2ccccc2)c1 | u | u | -1% | u | i | 21µM*
Cc1cccc(CN2CC=C(c3noc(CCC(=O)Nc4ccc(C)c(F)c4)n3)CC2)c1 | x | i | x | x | i | x
CN(C)CCCOc1nn(Cc2ccccc2)c2ccccc12 | 18µM* | i | -4% | u | u | -28%
CCCCn1c(O)c(C(CC)=Nc2ccc(OC)cc2OC)c(=O)[nH]c1=O | -24% | u | u | -15% | 21µM* | u
Nc1c(C(=O)NCCCc2ccccc2)c2nc3ccccc3nc2n1Cc1cccs1 | -27% | u | 2.9µM* | u | 15µM* | u
CC(=O)OC[C@]12CCC(C)=C[C@H]1O[C@@H]1[C@H](O)[C@@H](OC(C)=O)[C@@]2(C)[C@]12CO2 | 0.21µM* | u | u | u | u | 9%
C#CC1(O)CCC2C3CCC4=CC(=O)CCC4=C3C=CC21C (stereo unspecified) | u | 2.3µM* | -1% | u | 2.6µM* | 28%
C=C1Nc2ccccc2C(=O)N1c1ccccc1C | x | x | -6% | x | x | 6%
Cc1cccc(Cn2cccc(C(=O)Nc3nnc(C)s3)c2=O)c1 | x | i | x | x | i | x
C=CCn1c(O)c(C(CC)=Nc2ccc(NC(C)=O)cc2)c(=O)[nH]c1=O | 13% | i | -11% | 1% | i | -1%
Cc1cc(-c2ccccc2)cc(-c2ccccc2)[n+]1CCc1ccccc1 | -88% | u | 5% | -92% | i | u
ClC1=C(Cl)C2(Cl)C3C4CC(C5OC45)C3C1(Cl)C2(Cl)Cl (stereo unspecified) | x | x | -4% | x | x | 12%
COc1ccc(CCNC(=O)c2c(N)n(CCN3CCOCC3)c3nc4ccccc4nc23)cc1OC | u | i | -2% | u | u | 7%
COc1ccccc1N1CCN(Cc2ccccc2F)CC1 | 7% | i | -3% | 5% | i | 9%
COc1ccc(OCC(=O)N2CCN(Cc3cc(=O)n4nc(-c5ccccc5C)sc4n3)CC2)cc1 | x | i | x | x | i | x
CC(C)Nc1nc(NC(C)C)nc(N(C#N)CCOc2ccc(Cl)cc2Cl)n1 | u | i | u | u | u | 18µM*
COc1ccc2c3c1O[C@H]1[C@@H](O)C=C[C@H]4C(C2)NCCC341 (stereo partly specified) | x | x | -8% | x | x | 1%
CCC(C)NC(=O)CCC(=O)OC1O[C@H]2OC3(C)CC[C@H]4[C@H](C)CCC(C1C)C24OO3 (stereo partly specified) | 7.3µM* | 5.2µM* | 18µM* | 7.3µM* | i | u

High-throughput results: PubChem BioAssay, National Center for Advancing Translational Sciences (NCATS)
